Data published in the supplement of paper PMC10849652.
Targets with a hit are over-represented here; the source holds about 8,800 in all. About 0.5% of all pairs of compound and target were hits.

Tests used:
Assay in all cases: log2 fold change, soluble protein after heating vs DMSO (PISA); higher = thermal stabilisation; K562 lysate, 10 uM; active = over 0.2 and 3.5 SD of the protein, either way, in both replicates (recomputed)
[1] = compound: CC1=C2C(=CC=C1)N=C(N(C2=O)C3=CC=CC=C3C)CN4C=NC5=C(N=CN=C54)N
How it was run: (§1)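 Log-two fold change in thermal stability relative to solvent controls is reported from duplicates. For each sample, crude K562 extract from dounce-homogenised pellets in PBS pH 7.4 with 1 mM MgCl2, at 1 mg/mL protein, was treated with 10 μM compound for 30 min. Aliquots heated for 3 min across 48°C-58°C were pooled, brought to 0.5% NP-40 at 4°C and cleared at 21,000xg for 90 min. The supernatant was quantified by TMTpro 16plex LC-MS/MS with channel sums equalised.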

[2] = compound: Cc1sc2c(c1C)C(c1ccc(Cl)cc1)=N[C@@H](CC(=O)OC(C)(C)C)c1nnc(C)n1-2
How it was run: as §1

[3] = compound: c1ccc([C@@H]2C[C@H]2NC2CCNCC2)cc1
How it was run: as §1

[4] = compound: C1=CC=C(C=C1)[C@H](COC2=CC3=C(C=C2)NC(=O)N3)NC(=O)C4=CC=CN(C4=O)CC5=CC(=C(C=C5)F)F
How it was run: as §1

[5] = compound: CC1=C(SC2=C1C(=N[C@H](C3=NN=C(N32)C)CC(=O)N)C4=CC=C(C=C4)Cl)C
How it was run: as §1

Measured: log2 fold change

CEBPZOS (UniProt A8MTT3)
Sequence of UniProt A8MTT3 (A8MTT3 whole entry, looked up): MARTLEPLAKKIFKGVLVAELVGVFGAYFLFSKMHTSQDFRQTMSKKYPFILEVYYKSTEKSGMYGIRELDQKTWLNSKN
inactive: [1] -0.03 | [2] -0.006 | [3] 0.018

C8orf88 (UniProt P0DMB2)
Sequence of UniProt P0DMB2 (P0DMB2 whole entry, looked up): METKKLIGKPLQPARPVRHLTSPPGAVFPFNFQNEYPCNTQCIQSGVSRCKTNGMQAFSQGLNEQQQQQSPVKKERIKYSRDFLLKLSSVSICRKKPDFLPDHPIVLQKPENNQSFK
inactive: [4] 0.033 | [5] 0.051 | [2] 0.051 | [3] -0.002

CHD4, A0A2R8Y521
inactive: [2] -0.136

CEP295 isoform 3 (UniProt Q9C0D2)
Sequence of UniProt Q9C0D2 (Q9C0D2 whole entry, looked up): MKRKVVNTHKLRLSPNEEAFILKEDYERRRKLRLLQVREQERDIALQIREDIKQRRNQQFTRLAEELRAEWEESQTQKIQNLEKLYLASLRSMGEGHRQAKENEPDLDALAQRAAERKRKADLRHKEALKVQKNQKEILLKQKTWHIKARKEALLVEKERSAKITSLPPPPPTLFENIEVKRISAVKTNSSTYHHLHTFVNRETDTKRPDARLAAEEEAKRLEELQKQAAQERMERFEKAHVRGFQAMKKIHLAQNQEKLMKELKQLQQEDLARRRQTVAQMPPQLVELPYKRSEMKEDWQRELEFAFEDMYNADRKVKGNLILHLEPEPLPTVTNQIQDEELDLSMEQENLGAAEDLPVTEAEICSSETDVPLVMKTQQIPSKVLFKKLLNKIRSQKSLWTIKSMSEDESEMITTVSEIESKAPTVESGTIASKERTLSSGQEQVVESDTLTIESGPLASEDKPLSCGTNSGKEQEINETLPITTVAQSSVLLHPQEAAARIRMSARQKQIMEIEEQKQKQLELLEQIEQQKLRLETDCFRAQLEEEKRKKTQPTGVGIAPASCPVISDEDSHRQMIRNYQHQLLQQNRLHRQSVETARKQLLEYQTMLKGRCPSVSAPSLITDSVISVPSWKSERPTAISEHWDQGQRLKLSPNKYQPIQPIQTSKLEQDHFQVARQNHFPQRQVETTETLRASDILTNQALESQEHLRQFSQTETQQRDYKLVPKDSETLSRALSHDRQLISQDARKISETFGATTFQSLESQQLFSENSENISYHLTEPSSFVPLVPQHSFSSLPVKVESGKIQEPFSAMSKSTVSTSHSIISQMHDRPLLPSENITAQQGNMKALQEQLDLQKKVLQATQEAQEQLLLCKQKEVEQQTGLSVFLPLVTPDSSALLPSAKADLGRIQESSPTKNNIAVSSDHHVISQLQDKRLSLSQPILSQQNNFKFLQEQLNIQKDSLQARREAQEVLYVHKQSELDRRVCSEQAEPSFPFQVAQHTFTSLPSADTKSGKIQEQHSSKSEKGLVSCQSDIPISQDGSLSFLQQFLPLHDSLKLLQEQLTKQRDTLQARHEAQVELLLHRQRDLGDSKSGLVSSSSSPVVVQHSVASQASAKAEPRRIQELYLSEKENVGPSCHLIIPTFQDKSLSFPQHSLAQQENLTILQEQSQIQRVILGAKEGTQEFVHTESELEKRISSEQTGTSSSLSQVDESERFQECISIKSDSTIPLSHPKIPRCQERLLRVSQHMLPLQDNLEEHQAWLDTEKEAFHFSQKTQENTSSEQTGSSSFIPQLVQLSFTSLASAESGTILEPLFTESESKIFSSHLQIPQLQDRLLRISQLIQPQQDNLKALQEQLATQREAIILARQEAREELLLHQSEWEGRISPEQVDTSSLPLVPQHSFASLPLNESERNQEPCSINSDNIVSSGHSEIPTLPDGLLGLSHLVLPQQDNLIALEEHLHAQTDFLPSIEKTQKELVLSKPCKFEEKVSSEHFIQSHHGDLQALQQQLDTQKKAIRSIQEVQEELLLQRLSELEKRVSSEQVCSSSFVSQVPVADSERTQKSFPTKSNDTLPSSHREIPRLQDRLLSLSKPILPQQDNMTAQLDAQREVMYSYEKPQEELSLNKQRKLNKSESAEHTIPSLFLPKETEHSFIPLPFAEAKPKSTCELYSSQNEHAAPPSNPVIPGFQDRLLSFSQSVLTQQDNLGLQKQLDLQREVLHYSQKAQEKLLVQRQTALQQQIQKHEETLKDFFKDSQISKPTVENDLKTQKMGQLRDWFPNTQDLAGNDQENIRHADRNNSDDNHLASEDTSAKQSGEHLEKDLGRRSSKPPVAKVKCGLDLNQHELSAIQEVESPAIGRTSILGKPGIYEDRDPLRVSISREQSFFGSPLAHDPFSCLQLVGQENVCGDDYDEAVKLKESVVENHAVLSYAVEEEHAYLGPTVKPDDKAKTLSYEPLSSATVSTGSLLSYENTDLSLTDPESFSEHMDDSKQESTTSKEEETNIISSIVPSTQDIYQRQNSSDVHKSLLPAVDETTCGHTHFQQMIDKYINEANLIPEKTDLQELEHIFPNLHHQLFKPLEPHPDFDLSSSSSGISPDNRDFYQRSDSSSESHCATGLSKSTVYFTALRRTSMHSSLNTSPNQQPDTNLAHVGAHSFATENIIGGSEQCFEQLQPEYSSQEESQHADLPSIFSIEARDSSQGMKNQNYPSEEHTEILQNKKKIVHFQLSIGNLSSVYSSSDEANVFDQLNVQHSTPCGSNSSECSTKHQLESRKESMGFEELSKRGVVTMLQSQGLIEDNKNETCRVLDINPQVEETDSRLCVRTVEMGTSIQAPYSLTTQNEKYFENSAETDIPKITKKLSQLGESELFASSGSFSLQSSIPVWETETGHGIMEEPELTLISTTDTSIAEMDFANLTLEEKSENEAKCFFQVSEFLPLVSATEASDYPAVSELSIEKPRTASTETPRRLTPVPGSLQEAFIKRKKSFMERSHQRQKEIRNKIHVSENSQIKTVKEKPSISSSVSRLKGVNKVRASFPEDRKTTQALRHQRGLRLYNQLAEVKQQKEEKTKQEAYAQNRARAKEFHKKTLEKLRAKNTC
inactive: [4] -0.154 | [5] 0.045 | [3] 0.024

CARHSP1 (UniProt H3BNU9)
inactive: [4] -0.034 | [5] -0.224 | [3] 0.094

CDK11A (UniProt Q9UQ88)
Sequence of UniProt Q9UQ88 (Q9UQ88 whole entry, looked up): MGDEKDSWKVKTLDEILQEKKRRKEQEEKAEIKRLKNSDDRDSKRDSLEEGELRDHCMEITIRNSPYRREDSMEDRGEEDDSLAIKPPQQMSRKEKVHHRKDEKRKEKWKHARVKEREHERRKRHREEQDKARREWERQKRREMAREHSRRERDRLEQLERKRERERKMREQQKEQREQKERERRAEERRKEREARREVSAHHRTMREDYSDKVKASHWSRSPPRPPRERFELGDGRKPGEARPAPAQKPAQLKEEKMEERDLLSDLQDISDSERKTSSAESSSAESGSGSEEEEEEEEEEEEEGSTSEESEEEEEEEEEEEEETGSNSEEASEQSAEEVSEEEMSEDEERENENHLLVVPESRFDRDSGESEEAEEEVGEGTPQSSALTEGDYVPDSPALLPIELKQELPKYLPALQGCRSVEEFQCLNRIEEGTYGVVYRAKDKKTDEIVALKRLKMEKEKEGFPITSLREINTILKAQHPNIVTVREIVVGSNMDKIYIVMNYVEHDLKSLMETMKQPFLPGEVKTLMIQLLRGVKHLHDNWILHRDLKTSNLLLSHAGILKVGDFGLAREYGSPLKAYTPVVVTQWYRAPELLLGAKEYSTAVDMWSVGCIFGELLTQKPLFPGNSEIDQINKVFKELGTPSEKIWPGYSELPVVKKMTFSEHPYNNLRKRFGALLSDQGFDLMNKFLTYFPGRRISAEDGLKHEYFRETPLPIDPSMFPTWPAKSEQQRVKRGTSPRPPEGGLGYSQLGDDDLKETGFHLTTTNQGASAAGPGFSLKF
inactive: [4] -0.046 | [5] 0.025 | [2] 0.091 | [3] 0

BICRA (UniProt Q9NZM4)
inactive: [4] -0.077 | [5] 0.208 | [2] -0.122 | [3] -0.142

BMT2 (UniProt Q1RMZ1)
inactive: [3] 0.123

BNIP3 (UniProt Q12983)
Sequence of UniProt Q12983 (Q12983 whole entry, looked up): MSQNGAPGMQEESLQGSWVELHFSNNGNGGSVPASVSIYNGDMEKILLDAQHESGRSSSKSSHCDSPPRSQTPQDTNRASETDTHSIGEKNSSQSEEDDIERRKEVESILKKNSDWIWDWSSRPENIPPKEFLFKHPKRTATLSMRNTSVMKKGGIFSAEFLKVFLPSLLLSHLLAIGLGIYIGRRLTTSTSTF
inactive: [4] 0.034 | [5] -0.053 | [2] -0.023 | [3] -0.074

CASP7 isoform 3 (UniProt P55210)
Sequence of UniProt P55210 (P55210 whole entry, looked up): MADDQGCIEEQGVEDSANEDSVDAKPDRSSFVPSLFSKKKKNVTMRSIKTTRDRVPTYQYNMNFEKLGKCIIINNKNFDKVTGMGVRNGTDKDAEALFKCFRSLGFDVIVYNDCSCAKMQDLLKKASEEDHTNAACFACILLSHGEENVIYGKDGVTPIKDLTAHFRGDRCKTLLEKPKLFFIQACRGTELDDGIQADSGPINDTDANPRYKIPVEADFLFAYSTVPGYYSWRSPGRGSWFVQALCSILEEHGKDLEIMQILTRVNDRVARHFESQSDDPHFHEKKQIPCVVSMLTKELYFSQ
inactive: [4] 0.035 | [5] -0.02 | [2] -0.105

CAPNS1 (UniProt K7ES78)
inactive: [1] -0.094 | [2] -0.216

CDKL5 (UniProt O76039)
inactive: [1] 0.043 | [2] -0.139 | [3] -0.132

C9orf72 (UniProt Q96LT7)
inactive: [4] -0.012 | [5] 0.049 | [2] -0.028 | [3] 0.002

BBS7 (UniProt Q8IWZ6)
Sequence of UniProt Q8IWZ6 (Q8IWZ6 whole entry, looked up): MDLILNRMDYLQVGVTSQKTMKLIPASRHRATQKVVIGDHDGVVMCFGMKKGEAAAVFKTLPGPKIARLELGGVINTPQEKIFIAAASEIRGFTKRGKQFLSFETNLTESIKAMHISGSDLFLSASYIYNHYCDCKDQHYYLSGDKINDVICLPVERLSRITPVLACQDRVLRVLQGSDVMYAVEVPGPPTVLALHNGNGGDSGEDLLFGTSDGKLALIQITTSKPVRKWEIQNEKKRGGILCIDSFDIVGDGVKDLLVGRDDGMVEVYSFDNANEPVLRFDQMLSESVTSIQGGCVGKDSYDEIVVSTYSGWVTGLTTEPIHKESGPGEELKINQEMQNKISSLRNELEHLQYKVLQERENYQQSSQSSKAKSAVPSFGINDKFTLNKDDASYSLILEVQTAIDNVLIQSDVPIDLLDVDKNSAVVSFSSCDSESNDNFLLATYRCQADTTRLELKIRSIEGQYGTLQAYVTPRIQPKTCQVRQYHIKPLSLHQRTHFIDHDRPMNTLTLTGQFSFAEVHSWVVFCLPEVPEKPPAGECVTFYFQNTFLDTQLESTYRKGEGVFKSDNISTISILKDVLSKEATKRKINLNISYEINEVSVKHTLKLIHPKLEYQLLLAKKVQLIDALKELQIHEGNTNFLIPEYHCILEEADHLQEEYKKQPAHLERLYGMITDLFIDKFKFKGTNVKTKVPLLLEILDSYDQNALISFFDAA
inactive: [1] 0.035 | [2] -0.358 | [3] 0.181
